In PubChem BioAssay (NCATS) one finds max response, Potency and activity, negative = inhibition data, which are given here for 38 molecules.

“And” between values parts separate entries of the source, which are not always exact repeats. Identical values can stand only once. Inconclusive results are not listed. The source made the active and inactive calls. The call rests on the fitted dose curve; in most records, active means well fitted curve in the direction sought with a large enough effect; inconclusive means small, poorly fitted or top-dose-only effect, or another doubt; inactive means no such curve, though single readings can be large; an effect the other way counts as inactive or inconclusive.
On the % scale 0 is the no-effect control and ±100 the full control effect.

The nature of the first assay: qHTS Assay for Identifying Gametocytocidal Compounds (AID 743244).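 Further: actives lower the fluorescent signal which means gametocytes are killed.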 To be noted: P. falciparum 3D7 stage III-V gametocytes, alamarBlue, 72 h; max response: hits give low values. In outline:
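3D7 gametocytes, stages III–V, 20,000/well; cpd 72 h, 37 °C/5% CO2; + alamarBlue 24 h; fluor. Ex 525/Em 598.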
(In qHTS, concentration-response curves come from the screen itself.)
Turning to `c1ccc(-n2cnnn2)cc1`, the max response was 0.811% (inactive).
Same read-out and setting: as for `CC1(C)C(\C=C/C=C\C=C/C=C2/N(CCCCS(=O)(=O)O)c3ccc4ccccc4c3C2(C)C)=[N+](CCCCS(=O)(=O)[O-])c2ccc3ccccc3c21`, the figure is 2.8% (inactive); as for `Cc1c(Cl)cccc1Nc1ncccc1C(=O)O`, -5.77% (inactive).
For the molecule `CCCCCCCCCCCCCCCC(=O)OC[C@H](COP(=O)([O-])OCC[N+](C)(C)C)OC(=O)CCCCCCCCCCCCCCC`, the max response was 1.23% (inactive).
In the case of `COc1ccc(/C=C/C(=O)OCCC(C)C)cc1`, the max response is 3.66% (inactive).
As for `CC(=O)Nc1ccc(OC(=O)c2ccccc2O)cc1`, the max response is -4.48% (inactive).
Same read-out and setting: as for `Cc1ccc(S(=O)(=O)NC(=O)N[C@@H](C)Cc2ccccc2)cc1`, the figure is 23.6% (inactive).
Same read-out and setting: as for `CC(C)CCCC(C)NC(C)C` (stereo unspecified), the figure is 15.9% (inactive).
Still for that read-out and setting: as for `CCCCCCCCCCCCCCCCCC(=O)OCC(C)O` (stereo unspecified), the figure is 2.45% (inactive); as for `N=C(N)n1cccn1`, 13.6% (inactive).
With `CCOC(=O)Oc1c(OC)cc(C(=O)O[C@@H]2C[C@@H]3CN4CCc5c([nH]c6cc(OC)ccc56)[C@H]4C[C@@H]3[C@H](C(=O)OC)[C@H]2OC)cc1OC`, the max response is 3.15% (inactive).
The same measure, in the same setting: as for `COc1ccc(C(=O)/C(Br)=C\C(=O)O)cc1`, the figure is 20.3% (inactive).
For `CCC(Oc1ccccc1)C(=O)N[C@@H]1C(=O)N2[C@@H]1SC(C)(C)[C@@H]2C(=O)O` (stereo partly specified), the max response was 14.1% (inactive).
For the molecule `O=C1CC[C@@H](C(=O)N[C@H]2C[C@@H]2c2ccccc2)N1`, the max response was -4.02% (inactive).
Still for that read-out and setting: as for `CC(=O)N=c1sc(S(N)(=O)=O)nn1C`, the figure is 3.69% (inactive); as for `CCc1ccc(S(=O)(=O)O)cc1`, -6.98% (inactive).
The same measure, in the same setting: as for `C[C@]12CC[C@@H]3c4ccc(O)cc4CC[C@H]3[C@@H]1CC[C@@H]2OP(=O)(O)O`, the figure is -0.293% (inactive); as for `CC(C)C[C@H](NC(=O)[C@@H](COC(C)(C)C)NC(=O)[C@H](Cc1ccc(O)cc1)NC(=O)[C@H](CO)NC(=O)[C@H](Cc1c[nH]c2ccccc12)NC(=O)[C@H](Cc1cnc[nH]1)NC(=O)[C@@H]1CCC(=O)N1)C(=O)N[C@@H](CCCN=C(N)N)C(=O)N1CCC[C@H]1C(=O)NNC(N)=O`, 16.2% (inactive) and -4.65% (inactive); as for `CCN(CC)CCOC(=O)c1cccnc1`, 6.67% (inactive).
On the same count and under the same terms, as for `COC(=O)[C@@H](N)CS`, the figure is 0.957% (inactive).
As for `CCCc1nc(C(C)(C)O)c(C(=O)OCc2oc(=O)oc2C)n1Cc1ccc(-c2ccccc2-c2nn[nH]n2)cc1`, the max response is 48.2% (inactive).
Same read-out and setting: as for `C[C@@H]1C/C=C/C=C/C=C/C=C/[C@H](O[C@@H]2O[C@H](C)[C@@H](O)[C@H](N)[C@@H]2O)C[C@@H]2O[C@](O)(C[C@@H](O)C[C@H]3O[C@@H]3/C=C/C(=O)O1)C[C@H](O)[C@H]2C(=O)O`, the figure is 15.6% (inactive); as for `O=C(CCCCCCCCCCCCC1CCCC1)Nc1ccc(S(=O)(=O)c2ccc(NC(=O)CCCCCCCCCCCCC3CCCC3)cc2)cc1`, 1.73% (inactive); as for `CCC(Cc1c(I)cc(I)c(O)c1I)C(=O)O` (stereo unspecified), 11.2% (inactive).
On the same count and under the same terms, as for `O=C1c2ccccc2C(=O)C1c1ccc(F)cc1`, the figure is 5.59% (inactive); as for `CC1CCCC(C)N1NC(=O)c1ccc(Cl)c(S(N)(=O)=O)c1` (stereo unspecified), 7.73% (inactive); as for `CC(C)(C)NCC(O)c1ccc(O)c(CO)n1` (stereo unspecified), 6.55% (inactive).
On the same count and under the same terms, as for `COc1ccc(C(=O)CCC(=O)O)c2ccccc12`, the figure is -11.7% (inactive).
In the case of `O=C(O)c1cc(N=Nc2ccc(O)c(C(=O)O)c2)ccc1O`, the max response was 0.0283% (inactive).
On the same count and under the same terms, as for `O=C(O)CCC/C=C\C[C@@H]1[C@@H](/C=C/[C@@H](O)COc2cccc(Cl)c2)[C@H](O)C[C@@H]1O`, the figure is -3.1% (inactive); as for `CC1CC(OC(=O)C(O)c2ccccc2)CC(C)(C)C1` (stereo unspecified), 25% (inactive); as for `OC/C=C/c1ccccc1`, 2.6% (inactive).
Still for that read-out and setting: as for `CNC(=O)C[C@@H](N)C(=O)N[C@@H](C(=O)N[C@@H]1C(=O)N2[C@@H]1SC(C)(C)[C@@H]2C(=O)O)c1ccc(O)cc1`, the figure is -4.28% (inactive); as for `COc1ccc(/C=C/C(=O)O)cc1`, -1.23% (inactive); as for `CC[C@H](C)[C@@H]1NC(=O)[C@H](Cc2ccc(O)cc2)NC(=O)[C@@H](N)CSSC[C@@H](C(=O)N2CCC[C@H]2C(=O)N[C@@H](CC(C)C)C(=O)NCC(N)=O)NC(=O)[C@H](CC(N)=O)NC(=O)[C@H](CCC(N)=O)NC1=O`, 0.419% (inactive).
Same read-out and setting: as for `C[C@@H](O)[C@H]1C(=O)N2C(C(=O)[O-])=C(SC3Cn4cnc[n+]4C3)[C@H](C)[C@H]12` (stereo partly specified), the figure is -4.53% (inactive); as for `OC[C@H]1OC([S-])[C@H](O)[C@@H](O)[C@@H]1O.[Au+]` (stereo partly specified), -13.3% (inactive).
`Cc1cc(C)c(NC(=O)C[C@H](CC(=O)O)c2cccc3ccccc23)c(C(=O)N2CCC3(CCCC3)CC2)c1`: the max response is -8.09% (inactive).

The next assay can be described thus: qHTS assay to identify small molecule inhibitors of chordoma cells - UCH-1 (AID 1259355). Further: nearly all actives have a fitted effect of over 55% in size. To be noted: UCH-1 chordoma viability, CellTiter-Glo, 48 h, combination, with auranofin plus four topoisomerase inhibitors; series mostly up to 46.1 µM. In outline:
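Screening used approved and investigational drugs in 15-point titration against 800 seeded cells per well. A fixed combination of auranofin with camptothecin, doxorubicin, rubitecan and topotecan followed compound addition, and growth was scored by CellTiter-Glo after 48hr.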
On to `c1ccc(-n2cnnn2)cc1`, for which the Potency entry was “inactive”.
Still for that read-out and setting: as for `CC1(C)C(\C=C/C=C\C=C/C=C2/N(CCCCS(=O)(=O)O)c3ccc4ccccc4c3C2(C)C)=[N+](CCCCS(=O)(=O)[O-])c2ccc3ccccc3c21`, the entry is “inactive”.
The same measure, in the same setting: as for `Cc1c(Cl)cccc1Nc1ncccc1C(=O)O`, the entry is “inactive”; as for `CCCCCCCCCCCCCCCC(=O)OC[C@H](COP(=O)([O-])OCC[N+](C)(C)C)OC(=O)CCCCCCCCCCCCCCC`, “inactive”; as for `COc1ccc(/C=C/C(=O)OCCC(C)C)cc1`, “inactive”.
The same measure, in the same setting: as for `CC(=O)Nc1ccc(OC(=O)c2ccccc2O)cc1`, the entry is “inactive”.
Take `Cc1ccc(S(=O)(=O)NC(=O)N[C@@H](C)Cc2ccccc2)cc1`: the Potency entry is “inactive”.
Still for that read-out and setting: as for `CC(C)CCCC(C)NC(C)C` (stereo unspecified), the entry is “inactive”.
Still for that read-out and setting: as for `CCCCCCCCCCCCCCCCCC(=O)OCC(C)O` (stereo unspecified), the entry is “inactive”.
The same measure, in the same setting: as for `N=C(N)n1cccn1`, the entry is “inactive”; as for `CCOC(=O)Oc1c(OC)cc(C(=O)O[C@@H]2C[C@@H]3CN4CCc5c([nH]c6cc(OC)ccc56)[C@H]4C[C@@H]3[C@H](C(=O)OC)[C@H]2OC)cc1OC`, “inactive”; as for `COc1ccc(C(=O)/C(Br)=C\C(=O)O)cc1`, “inactive”.
As to `CCC(Oc1ccccc1)C(=O)N[C@@H]1C(=O)N2[C@@H]1SC(C)(C)[C@@H]2C(=O)O` (stereo partly specified), the Potency entry was “inactive”.
Still for that read-out and setting: as for `O=C1CC[C@@H](C(=O)N[C@H]2C[C@@H]2c2ccccc2)N1`, the entry is “inactive”.
Still for that read-out and setting: as for `CC(=O)N=c1sc(S(N)(=O)=O)nn1C`, the entry is “inactive”; as for `CCc1ccc(S(=O)(=O)O)cc1`, “inactive”.
`C[C@]12CC[C@@H]3c4ccc(O)cc4CC[C@H]3[C@@H]1CC[C@@H]2OP(=O)(O)O`: the Potency result was “inactive”.
Take `CC(C)C[C@H](NC(=O)[C@@H](COC(C)(C)C)NC(=O)[C@H](Cc1ccc(O)cc1)NC(=O)[C@H](CO)NC(=O)[C@H](Cc1c[nH]c2ccccc12)NC(=O)[C@H](Cc1cnc[nH]1)NC(=O)[C@@H]1CCC(=O)N1)C(=O)N[C@@H](CCCN=C(N)N)C(=O)N1CCC[C@H]1C(=O)NNC(N)=O`: the Potency result is “inactive”.
The same measure, in the same setting: as for `CCN(CC)CCOC(=O)c1cccnc1`, the entry is “inactive”; as for `COC(=O)[C@@H](N)CS`, “inactive”; as for `CCCc1nc(C(C)(C)O)c(C(=O)OCc2oc(=O)oc2C)n1Cc1ccc(-c2ccccc2-c2nn[nH]n2)cc1`, “inactive”.
For the molecule `C[C@@H]1C/C=C/C=C/C=C/C=C/[C@H](O[C@@H]2O[C@H](C)[C@@H](O)[C@H](N)[C@@H]2O)C[C@@H]2O[C@](O)(C[C@@H](O)C[C@H]3O[C@@H]3/C=C/C(=O)O1)C[C@H](O)[C@H]2C(=O)O`, the Potency result is “inactive”.
Take `O=C(CCCCCCCCCCCCC1CCCC1)Nc1ccc(S(=O)(=O)c2ccc(NC(=O)CCCCCCCCCCCCC3CCCC3)cc2)cc1`: the Potency entry is “inactive”.
Same read-out and setting: as for `CCC(Cc1c(I)cc(I)c(O)c1I)C(=O)O` (stereo unspecified), the entry is “inactive”.
Take `O=C1c2ccccc2C(=O)C1c1ccc(F)cc1`: the Potency result is “inactive”.
On the same count and under the same terms, as for `CC1CCCC(C)N1NC(=O)c1ccc(Cl)c(S(N)(=O)=O)c1` (stereo unspecified), the entry is “inactive”.
Still for that read-out and setting: as for `CC(C)(C)NCC(O)c1ccc(O)c(CO)n1` (stereo unspecified), the entry is “inactive”; as for `COc1ccc(C(=O)CCC(=O)O)c2ccccc12`, “inactive”.
Same read-out and setting: as for `O=C(O)c1cc(N=Nc2ccc(O)c(C(=O)O)c2)ccc1O`, the entry is “inactive”; as for `O=C(O)CCC/C=C\C[C@@H]1[C@@H](/C=C/[C@@H](O)COc2cccc(Cl)c2)[C@H](O)C[C@@H]1O`, “inactive”.
On to `CC1CC(OC(=O)C(O)c2ccccc2)CC(C)(C)C1` (stereo unspecified), for which the Potency entry was “inactive”.
As for `OC/C=C/c1ccccc1`, the Potency result is “inactive”.
Same read-out and setting: as for `CNC(=O)C[C@@H](N)C(=O)N[C@@H](C(=O)N[C@@H]1C(=O)N2[C@@H]1SC(C)(C)[C@@H]2C(=O)O)c1ccc(O)cc1`, the entry is “inactive”; as for `COc1ccc(/C=C/C(=O)O)cc1`, “inactive”.
Turning to `CC[C@H](C)[C@@H]1NC(=O)[C@H](Cc2ccc(O)cc2)NC(=O)[C@@H](N)CSSC[C@@H](C(=O)N2CCC[C@H]2C(=O)N[C@@H](CC(C)C)C(=O)NCC(N)=O)NC(=O)[C@H](CC(N)=O)NC(=O)[C@H](CCC(N)=O)NC1=O`, the Potency entry is “inactive”.
Regarding `C[C@@H](O)[C@H]1C(=O)N2C(C(=O)[O-])=C(SC3Cn4cnc[n+]4C3)[C@H](C)[C@H]12` (stereo partly specified), the Potency entry is “inactive”.
Consider `OC[C@H]1OC([S-])[C@H](O)[C@@H](O)[C@@H]1O.[Au+]` (stereo partly specified), for which the Potency entry was “inactive”.
As to `Cc1cc(C)c(NC(=O)C[C@H](CC(=O)O)c2cccc3ccccc23)c(C(=O)N2CCC3(CCCC3)CC2)c1`, the activity, negative = inhibition was -1.62% [at 1.88 µM] (inactive).
